Broadly, the inhibition is the relative decrease from the control value, in per cent.

From PubChem BioAssay AID868 (SRMLSC, 2007) come the findings set out here.

Screen size: about 190,000 compounds; about 3,500 (1.8%) were called active. The entries come from a sample that favours actives as a whole. Values without a mark were called inactive.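 The calls were made as follows: active = inhibition above a set limit, 3 SD over mean compound inhibition (cut at about 8.4% in these data); inactive = the rest.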

The nature of the experiment: RAM signaling blockers in budding yeast – dse1pr::URA3 reporter, 5-FOA selection, primary screen (AID 868).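 Also: 0% = DMSO-only wells with no growth and 100% = 10 µM 1-NA-PP1 full growth; inhibition rescues growth on 5-FOA so higher OD means more RAM inhibition.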 Conditions: S. cerevisiae dse1pr::URA3 reporter, 5-FOA growth OD615, 2 d; at 50 µM; active compounds read high; analog-sensitive cbk1-as2 kinase mutant strain.
For `COc1ccc(NC(=O)CN(C)S(=O)(=O)c2ccccc2)cc1OC`, the inhibition is 0.34%. For `COc1cccc(NC(=S)NCc2ccco2)c1`, the inhibition is -0.52%. Consider `O=C(NN=C1CCC(=NNC(=O)c2cccnc2)CC1)c1cccnc1`, for which the inhibition is 1.46%.

In the case of `COc1cccc(C(=O)Nc2cc3c(cc2Br)OCCCO3)c1`, the inhibition is 1.75%.

For the compound `COc1cc(/C=C/C(=O)OCC(=O)Nc2cccc(Oc3ccccc3)c2)ccc1O`, the inhibition was 7.29%. `CC(C)(C)c1ccc(/C=C2\SC(=O)N=C2N)cc1`: the inhibition is 3.69%. Turning to `NS(=O)(=O)c1ccc(NC(=O)COC(=O)CCc2c[nH]c3ccccc23)cc1`, the inhibition was 1.13%. In the case of `CC(=O)Nc1ccc(Nc2nc3c(S(=O)(=O)c4ccc(C)c(C)c4)nnn3c3ccccc23)cc1`, the inhibition is 7.93%. Take `COC(=O)c1sccc1NC(=O)c1csc2c1CCCC2`: the inhibition was 12% (active). In the case of `CN(C)c1ccc(C(=S)N2CCN(C(=S)Nc3ccc(Cl)cc3)CC2)cc1`, the inhibition was 4%.

For `Cc1cc(C)c2c(-n3cccc3)c(NC(=O)OCc3ccccc3)sc2n1`, the inhibition is 5.58%. `COCCNC(=O)C(c1ccc(O)cc1)N(C(=O)CCC(=O)Nc1nccs1)c1ccc(C)cc1` (centres undefined): the inhibition was 0.98%.

For `Cc1cccc(NC(=O)Cn2c(=O)n(Cc3ccccc3)c(=O)c3c(C)c(C)sc32)c1`, the inhibition is 2.47%. Turning to `O=C(O)CSc1nccc2ccccc12`, the inhibition was 0.52%. In the case of `COc1cc(/C=N/O)cc(Br)c1OCc1cccc(Cl)c1`, the inhibition is 9.47% (active). Turning to `O=C(COC(=O)CC1CC2CCC1C2)NC(=O)NC1CCCC1` (centres undefined), the inhibition was 0.76%. For the compound `CCN(C(=O)COC(=O)/C=C/c1nc2ccccc2s1)C1CCS(=O)(=O)C1` (centres undefined), the inhibition is 2.32%. In the case of `O=C(OCc1nnc(-c2ccccc2)o1)c1ccc2c(c1)C(=O)N(CCc1ccccc1)C2=O`, the inhibition is 4.12%. With `Cc1ccc(C2CC(c3cccc(NS(C)(=O)=O)c3)=NN2S(C)(=O)=O)cc1` (centres undefined), the inhibition was 0.38%.

For `Cn1cc(/C=C/C(=O)N2CCCC(C(=O)c3ccc(C(F)(F)F)cc3)C2)cn1` (centres undefined), the inhibition is -1.92%. As for `COc1ccc(C(=O)NNS(=O)(=O)c2ccc(C)cc2)cc1`, the inhibition is 1.12%. In the case of `O=C(CN1CCN(S(=O)(=O)c2ccc(Br)cc2)CC1)Nc1ccccc1C(=O)c1ccccc1` it was 3.25%; in that of `O=C(Nc1ccccc1C(=O)N1CCCCCC1)c1ccccc1Cl`, -0.13%; in that of `COc1cccc(NC(=O)NCc2ccc(F)cc2)c1`, 5.02%.

Consider `CN1CCN(c2ccc(NC(=O)COc3ccc(Cl)cc3Cl)cc2)CC1`, for which the inhibition is 1.03%. For the compound `COc1ccc(C(=O)/C=C/Nc2ccccn2)cc1`, the inhibition is 2.71%. Regarding `CC(C)=CCCC1(C)C=Cc2c(ccc3c2[nH]c2cc(O)c(C)cc23)O1` (centres undefined), the inhibition is 21.4% (active). Consider `CCOC(=O)CC(=O)CSc1nc(-c2ccccc2)cc(-c2ccc(Cl)cc2)c1C#N`, for which the inhibition was 13.1% (active).

On to `COc1ccc(/C=C/C(=O)c2ccc(OC)cc2O)cc1`, for which the inhibition was 8.82% (active). In the case of `COCCN1C(=O)N[C@@H](c2ccccc2)C(C(=O)OC)=C1C` it was 0.8%; in that of `O=C(O)c1ccc(NC(=O)c2cn(-c3ccccc3)nc2-c2ccc(Cl)cc2)cc1`, 6.63%. Regarding `CCOC(=O)Cc1cc(=O)[nH]c(=O)[nH]1`, the inhibition was -0.76%.

Consider `CC1CCN(S(=O)(=O)c2ccc(S(=O)(=O)NCc3cccnc3)cc2)CC1`, for which the inhibition was 0.4%. For `CCS(=O)(=O)Nc1ccc(C2=NN(C(C)=O)C(c3cccs3)C2)cc1` (centres undefined) the value was -0.12%; for `CCN(CC)c1nc(-c2ccccc2)cc(C(F)(F)F)c1C#N`, 10.8% (active). As to `CCC(C)(C)c1ccc(Oc2ccc(NC(=O)COC(=O)C3=COCCO3)cc2)cc1`, the inhibition was 12.6% (active). For the compound `O=C(Nc1nc(-c2cccnc2)cs1)c1ccccc1F`, the inhibition is -0.37%.

Regarding `C/C(N)=C(/C#N)C(=O)COC(=O)c1cc(-c2cccc(Br)c2)nc2ccccc12`, the inhibition was 4.74%.

For the compound `O=C(Cc1cccs1)N/N=C/c1ccc(OCc2ccccc2)cc1`, the inhibition was 10.5% (active). In the case of `O=[N+]([O-])c1cc(S(=O)(=O)CCCN2CCOCC2)ccc1F` it was -0.13%; in that of `COc1ccc(Cl)cc1C(=O)NNC(=S)NC1CCCC1`, 0%. Consider `CC(=O)N(CCCN(C)C)c1nc2ccc(C)cc2s1`, for which the inhibition is 3.5%.

For `CCOc1ccc(CN(Cc2ccco2)S(=O)(=O)c2ccc(-n3cnnn3)c(OC)c2)cc1`, the inhibition was 6.13%. Take `Cc1ccc(-c2noc(CSc3nnc(-c4ccccc4)n3C)n2)cc1`: the inhibition is 2.09%.

On to `CC1Cc2ccccc2N1S(=O)(=O)c1c(N)n(C)c(=O)n(C)c1=O` (centres undefined), for which the inhibition was -1.31%.

Turning to `CCC1C(=O)c2ccccc2N(C)C1=O` (centres undefined), the inhibition is 0.28%. In the case of `O=C(CSc1ccccc1)Nc1ccc(NC(=O)c2ccco2)cc1` it was 3.77%. With `Cc1ccc2[nH]c(C)c(CCNC(=O)NC3CCCCC3)c2c1`, the inhibition was 1.04%.

`COc1ccc(/C=C(\NC(=O)c2ccc(OCC(C)C)cc2)C(=O)OCc2ccco2)cc1`: the inhibition is 11.7% (active). For `COc1ccc(C(CC(=O)O)NC(=O)Cc2ccccc2)cc1` (centres undefined) the value was 0.54%; for `COCc1c(N)c(C)nc(Cl)c1C#N`, 0.6%. With `COc1ccc(C(=O)Nc2ccc(S(=O)(=O)NC(C)C)cc2)cc1`, the inhibition was 1.59%. As to `CCOC(=O)C1CCN(CCC(=O)Nc2cccc(C)c2)CC1`, the inhibition is 0.78%.

Take `CCC(C(=O)OCC(=O)Nc1c(Cl)cc(Cl)cc1Cl)c1ccccc1` (centres undefined): the inhibition is 12.2% (active). For `CC(C)(C)NC(=O)COC(=O)c1cc(Br)ccc1Cl`, the inhibition is -0.13%. On to `Cc1cc2ccccc2n1CCNC(=O)COc1ccc2ccccc2c1`, for which the inhibition was 11.6% (active). In the case of `CCCCN(C)c1ccc([N+](=O)[O-])cc1` it was -1.26%; in that of `Cn1c(=O)c2c(ncn2CCc2ccccc2)n(C)c1=O`, 0.37%; in that of `COc1ccc(S(=O)(=O)NCc2ccc(C(=O)N(C)Cc3ccco3)cc2)cc1`, 0.12%. On to `CCc1ccc(-n2c(=S)sc3c(=O)n(-c4ccccc4OC)c(=S)[nH]c32)cc1`, for which the inhibition was 5.97%. `COc1ccc(C(=O)/C=C/c2ccc(OC3CSC3)cc2)cc1`: the inhibition was 9.21% (active). Turning to `NS(=O)(=O)c1ccc(NC(=S)NC(=O)c2cccc(Br)c2)cc1`, the inhibition is 15.5% (active). In the case of `C=CS(=O)c1sc(Cl)c(N2CCOCC2)c1[N+](=O)[O-]` (centres undefined) it was -1.6%; in that of `COC(=O)Cn1c(=NC(=O)c2cc(OC)c(OC)c(OC)c2)sc2cc(OC)ccc21`, 5.03%; in that of `COc1ccccc1Cn1c(=S)[nH]c2cc(C(=O)N3CCN(C)CC3)ccc2c1=O`, 2.83%. Take `COc1ccc(C2CC(c3cccs3)=NN2c2ccc(F)cc2)cc1OC` (centres undefined): the inhibition is 2.78%.

`COc1ccc(CC(=O)NCc2nnc(SCC(=O)Nc3nccs3)n2C)cc1`: the inhibition is 6.82%. In the case of `COc1ccc(OCC(=O)Nc2cc(C)c(Cl)cc2OC)c([N+](=O)[O-])c1` it was 1.54%; in that of `COc1ccc(C)cc1NC(=O)Nc1ccccc1SC`, 3.85%; in that of `Cc1ccc(S(=O)(=O)NCCc2nnc3ccc(SCc4cccnc4)nn23)cc1`, 0.39%. As for `CCCSc1nc(NCc2ccco2)c2c3c(sc2n1)COC(C)(CC)C3` (centres undefined), the inhibition was 13.4% (active). Turning to `COc1ccccc1CNC(=O)CNC(=O)c1cn(-c2ccccc2OC)c(=O)c2ccccc12`, the inhibition was 1.48%. For `COc1cc(OC)cc(-c2nc3nc(C)c(CCC(=O)NCc4ccco4)c(C)n3n2)c1` the value was 5.8%; for `COc1ccc(OC)c(C2C3=C(N=c4s/c(=C\c5cccc(O)c5)c(=O)n42)c2ccccc2CC3)c1` (centres undefined), 12.7% (active). `Cc1ccc(CN2CCC(N3CCC(C(=O)NCC4CCCO4)CC3)CC2)o1` (centres undefined): the inhibition is 1.95%. `Cc1cccc(CC(=O)Nc2c3c(nn2-c2cccc(Cl)c2)CS(=O)C3)c1` (centres undefined): the inhibition was 9.78% (active). As for `CCC(C)(C)NC(=O)CN(C(=O)CCC(=O)Nc1cc(C)ccn1)c1ccc2c(c1)OCCO2`, the inhibition is 1.5%. In the case of `COc1cc(C(=O)Nc2cc(C(F)(F)F)ccc2N2CCOCC2)ccc1O`, the inhibition is 0.55%. On to `Fc1ccc(-n2c(Cc3ccccc3)nnc2SCc2nc(-c3ccc(Cl)cc3)no2)cc1`, for which the inhibition is 14.2% (active). In the case of `CCN1CCN(C(=O)CN(C)S(=O)(=O)c2ccc3ccccc3c2)CC1`, the inhibition was 1.12%. On to `Cc1ccc(OC(=O)c2cc3ccccc3o2)cc1`, for which the inhibition is 0.41%. For the compound `COc1ccc(C(=O)CSc2nc(C)cc(C)n2)cc1[N+](=O)[O-]`, the inhibition was 4.17%. Consider `COc1ccc(C2C(C(C)=O)=C(O)C(=O)N2CCc2c[nH]c3ccccc23)cc1` (centres undefined), for which the inhibition is 3.37%.

Turning to `O=C(CN1C(=O)NC2(CCCCCC2)C1=O)NC1CC1`, the inhibition is -0.87%. Regarding `CC(=O)Oc1c(C(=O)c2nnc(C)o2)c(=O)n(Cc2ccccc2)c2ccccc12`, the inhibition was 1.56%. In the case of `CCC1(C)Cc2c(sc3nc(SC)nc(N)c23)CO1` (centres undefined), the inhibition was 1.97%. As for `O=C(O)c1cnn2c(C(F)(F)F)cc(-c3ccccc3)nc12`, the inhibition is 0.53%.

As to `COc1ccc(-n2nc3c(c2NC(=O)Cc2cccc(C)c2)CS(=O)C3)cc1` (centres undefined), the inhibition is 0.7%. Regarding `Cc1ccc(Cl)cc1N1CCN(C(=O)c2cccc3c(=O)c(C)c(-c4ccccc4)oc23)CC1`, the inhibition is 8.43% (active). For `CCC1=C/C(=C\c2ccc3c(c2)OCO3)C(=O)S1` the value was 5.39%. For `CCSc1nc(C)nc2c1oc1ccccc12` the value was 3.79%; for `COc1ccc(-c2noc(CN(C)S(=O)(=O)c3ccc(C)cc3)n2)cc1`, 9.12% (active). In the case of `Cn1c(=NC(=O)c2ccc3c(c2)OCCO3)sc2cc(S(C)(=O)=O)ccc21` it was 3.99%. Consider `COC(=O)C1=C(C)N(C)C(=S)NC1c1cc(OC)ccc1OC` (centres undefined), for which the inhibition is 0.25%.
